The results in this text go back to PubChem BioAssay (NCI).

A short description of assay [1]: NCI Yeast Anticancer Drug Screen. Data for the rad50 strain (AID 155).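 Further: 0% = growth of vehicle-only cultures of the same strain.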 As to conditions: S. cerevisiae rad50 strain growth inhibition, stronger effect = higher value. Put shortly:
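Relative growth inhibition (compound vs vehicle) was measured in yeast with a defined repair-gene alteration.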

Assay [2] is described as follows: NCI Yeast Anticancer Drug Screen. Data for the mec2-1 strain (AID 157). To be noted: S. cerevisiae mec2-1 strain, stronger effect = higher value. Put shortly:
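Vehicle-treated cultures served as reference for growth inhibition of compound-exposed mec2-1 yeast.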

Assay [3] is described as follows: NCI Yeast Anticancer Drug Screen. Data for the sgs1 mgt1 strain (AID 161).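 Further: 0% = growth of cultures given vehicle only.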 To be noted: S. cerevisiae sgs1 mgt1 strain, stronger effect = higher value. Put shortly: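 Test agents were incubated with a DNA-repair-mutant yeast strain. Growth was then read and compared against vehicle-treated controls.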
Assay [4] is described as follows: NCI Yeast Anticancer Drug Screen. Data for the cln2 rad14 strain (AID 165).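 Further: 0% = growth equal to vehicle treated cultures.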 To be noted: S. cerevisiae cln2 rad14 strain, stronger effect = higher value. A digest of the protocol:
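Each compound was tested on cln2 rad14 yeast. Inhibition of growth was calculated against vehicle-exposed controls.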

Assay [5] is described as follows: NCI Yeast Anticancer Drug Screen. Data for the bub3 strain (AID 167). As to conditions: S. cerevisiae bub3 mutant strain, stronger effect = higher value. A digest of the protocol:
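Screening used yeast with an engineered genetic alteration affecting cell cycle control. Compound-exposed cultures were compared with vehicle cultures, and reduced growth was taken as inhibition.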

Assay [6] in a line: NCI Yeast Anticancer Drug Screen. Data for the mlh1 rad18 strain (AID 175). As to conditions: S. cerevisiae mlh1 rad18 strain growth inhibition, stronger effect = higher value. A digest of the protocol: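 Vehicle-treated cultures served as the reference for growth inhibition in a yeast strain carrying DNA damage repair alterations exposed to each compound.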
The mark [7] stands for this setting: at 5.0 µM (retest, dose inferred, filed as 0.5).
Where [8] appears, read: at 50.0 µM (retest, dose inferred, filed as 5.0).

Values joined by “and” are separate entries in the source; they are usually repeats but may differ in a detail not shown here. Equal values may be shown once. This is part of a sample that, as a whole, favours compounds with a hit. Of some 79,000 tested, about 15% had one in any assay. Some compounds were tested as several samples or in several runs, with calls that do not always agree. Active and inactive are the calls of the source. No stated cut-off is given here; in the data, active means growth inhibition above about 70%; inactive means the rest.

As to `N=C(N)c1ccccc1`, the growth inhibition in assay [1] (setting [7]) is 12% (inactive); in assay [1] (setting [8]) it was 79% (active); in assay [1] (at 50.0 µM) it was -2.25% (inactive) and 80.2% (active); in assay [2] (setting [7]) it was -1% (inactive); in assay [2] (setting [8]), 20% (inactive); in assay [2] (at 50.0 µM), 5.4% (inactive) and 2.1% (inactive). In addition, the growth inhibition in assay [3] (setting [7]) is 2% (inactive); in assay [3] (setting [8]), 23% (inactive); in assay [3] (at 50.0 µM), -1.6% (inactive) and 17.9% (inactive); in assay [4] (setting [7]) it was 6% (inactive); in assay [4] (setting [8]), 13% (inactive); in assay [4] (at 50.0 µM), -0.6% (inactive) and 49.5% (inactive). Also, the growth inhibition in assay [5] (setting [7]) was -2% (inactive); in assay [5] (setting [8]), 8% (inactive); in assay [5] (at 50.0 µM), 6.9% (inactive) and 25.4% (inactive); in assay [6] (setting [7]) it was -2% (inactive); in assay [6] (setting [8]) it was 22% (inactive); in assay [6] (at 50.0 µM), -14.5% (inactive) and 46.6% (inactive).
`CCCCCCCCCCCCC(=O)[O][Hg][c]1ccccc1`: the growth inhibition was 99% (active) in assay [1] (setting [7]); 99% (active) in assay [1] (setting [8]); 99.2% (active) in assay [1] (at 50.0 µM); 100% (active) in assay [2] (setting [7]); 100% (active) in assay [2] (setting [8]); 99.5% (active) in assay [2] (at 50.0 µM). The growth inhibition in assay [3] (setting [7]) is 100% (active); in assay [3] (setting [8]) it was 100% (active); in assay [3] (at 50.0 µM), 99.5% (active); in assay [4] (setting [7]) it was 99% (active); in assay [4] (setting [8]), 99% (active); in assay [4] (at 50.0 µM), 99.3% (active). In addition, the growth inhibition in assay [5] (setting [7]) is 99% (active); in assay [5] (setting [8]), 99% (active); in assay [5] (at 50.0 µM), 100% (active); in assay [6] (setting [7]) it was 99% (active); in assay [6] (setting [8]) it was 99% (active); in assay [6] (at 50.0 µM), 99.5% (active).
Regarding `C1CC[N-]CC1.[Cl][Au]([Cl])[Cl]`, the growth inhibition was 42% (inactive) in assay [1] (setting [7]); 93% (active) in assay [1] (setting [8]); 93.3% (active) in assay [1] (at 50.0 µM); 15% (inactive) in assay [2] (setting [7]); 63% (inactive) in assay [2] (setting [8]); 65.5% (inactive) in assay [2] (at 50.0 µM). Besides, the growth inhibition in assay [3] (setting [7]) is 26% (inactive); in assay [3] (setting [8]), 89% (active); in assay [3] (at 50.0 µM) it was 93% (active); in assay [4] (setting [7]), 31% (inactive); in assay [4] (setting [8]), 74% (active); in assay [4] (at 50.0 µM), 60.4% (inactive). Besides, the growth inhibition is 25% (inactive) in assay [5] (setting [7]); 76% (active) in assay [5] (setting [8]); 48.9% (inactive) in assay [5] (at 50.0 µM); 34% (inactive) in assay [6] (setting [7]); 94% (active) in assay [6] (setting [8]); 96.8% (active) in assay [6] (at 50.0 µM).
As to `O=[n+]1c2ccccc2n([O-])c2ccccc21.[Cl][Ni][Cl]`, the growth inhibition in assay [1] (setting [7]) was 96% (active); in assay [1] (setting [8]), 99% (active); in assay [1] (at 50.0 µM), 90.8% (active); in assay [2] (setting [7]), 75% (active); in assay [2] (setting [8]), 100% (active); in assay [2] (at 50.0 µM), 92.7% (active). In addition, the growth inhibition in assay [3] (setting [7]) is 89% (active); in assay [3] (setting [8]), 99% (active); in assay [3] (at 50.0 µM) it was 92.3% (active); in assay [4] (setting [7]) it was 33% (inactive); in assay [4] (setting [8]), 98% (active); in assay [4] (at 50.0 µM), 90.6% (active). The growth inhibition is 68% (inactive) in assay [5] (setting [7]); 100% (active) in assay [5] (setting [8]); 89% (active) in assay [5] (at 50.0 µM); 92% (active) in assay [6] (setting [7]); 96% (active) in assay [6] (setting [8]); 91.9% (active) in assay [6] (at 50.0 µM).
As to `O=[N+]([O-])c1ccc([Se]CCBr)c([N+](=O)[O-])c1`, the growth inhibition is 5% (inactive) in assay [1] (setting [7]); 36% (inactive) in assay [1] (setting [8]); 38.4% (inactive) in assay [1] (at 50.0 µM); 1% (inactive) in assay [2] (setting [7]); 23% (inactive) in assay [2] (setting [8]); 41% (inactive) in assay [2] (at 50.0 µM). Moreover, the growth inhibition in assay [3] (setting [7]) is 5% (inactive); in assay [3] (setting [8]) it was 95% (active); in assay [3] (at 50.0 µM), 18.2% (inactive); in assay [4] (setting [7]) it was 2% (inactive); in assay [4] (setting [8]), 88% (active); in assay [4] (at 50.0 µM) it was 15.8% (inactive). The growth inhibition in assay [5] (setting [7]) was -2% (inactive); in assay [5] (setting [8]) it was 90% (active); in assay [5] (at 50.0 µM) it was 30.2% (inactive); in assay [6] (setting [7]), 10% (inactive); in assay [6] (setting [8]), 96% (active); in assay [6] (at 50.0 µM), 19.8% (inactive).
Consider `CCCCCCCCCCCCN=C(N)N`, for which the growth inhibition in assay [1] (setting [7]) is 80% (active); in assay [1] (setting [8]) it was 98% (active); in assay [1] (at 50.0 µM), 99.1% (active); in assay [2] (setting [7]), 72% (active); in assay [2] (setting [8]), 99% (active); in assay [2] (at 50.0 µM) it was 99.3% (active). Besides, the growth inhibition in assay [3] (setting [7]) is 87% (active); in assay [3] (setting [8]), 99% (active); in assay [3] (at 50.0 µM) it was 99% (active); in assay [4] (setting [7]), 59% (inactive); in assay [4] (setting [8]) it was 98% (active); in assay [4] (at 50.0 µM), 98.5% (active). The growth inhibition was 96% (active) in assay [5] (setting [7]); 99% (active) in assay [5] (setting [8]); 99.4% (active) in assay [5] (at 50.0 µM); 71% (active) in assay [6] (setting [7]); 98% (active) in assay [6] (setting [8]); 98.4% (active) in assay [6] (at 50.0 µM).
Take `S=c1[nH]c2ccccc2s1`: the growth inhibition in assay [1] (setting [7]) was -8% (inactive); in assay [1] (setting [8]), 45% (inactive); in assay [1] (at 50.0 µM) it was 3.25% (inactive) and 53.4% (inactive); in assay [2] (setting [7]), -7% (inactive); in assay [2] (setting [8]), 52% (inactive); in assay [2] (at 50.0 µM), -22.3% (inactive) and 30.1% (inactive). The growth inhibition is -3% (inactive) in assay [3] (setting [7]); 51% (inactive) in assay [3] (setting [8]); 15.8% (inactive) and 62% (inactive) in assay [3] (at 50.0 µM); -12% (inactive) in assay [4] (setting [7]); 1% (inactive) in assay [4] (setting [8]); -11.1% (inactive) and 11.7% (inactive) in assay [4] (at 50.0 µM). For the same molecule, the growth inhibition is -4% (inactive) in assay [5] (setting [7]); 29% (inactive) in assay [5] (setting [8]); 8.85% (inactive) and 55.8% (inactive) in assay [5] (at 50.0 µM); -7% (inactive) in assay [6] (setting [7]); 38% (inactive) in assay [6] (setting [8]); 4.95% (inactive) and 71.9% (active) in assay [6] (at 50.0 µM).
Turning to `CC(=O)O[C@H]1C[C@@H]2OC3C=C(C)CCC3(C)[C@@]1(C)[C@@]21CO1` (some centres not stated), the growth inhibition in assay [1] (setting [7]) is 99% (active); in assay [1] (setting [8]), 99% (active); in assay [1] (at 50.0 µM), 92.5% (active) and 18.9% (inactive); in assay [2] (setting [7]), 100% (active); in assay [2] (setting [8]), 100% (active); in assay [2] (at 50.0 µM), 94.3% (active) and 1.7% (inactive). The growth inhibition in assay [3] (setting [7]) was 99% (active); in assay [3] (setting [8]), 99% (active); in assay [3] (at 50.0 µM), 94% (active) and 32.1% (inactive); in assay [4] (setting [7]), 99% (active); in assay [4] (setting [8]), 99% (active); in assay [4] (at 50.0 µM), 92.2% (active) and 6.4% (inactive). The growth inhibition in assay [5] (setting [7]) is 99% (active); in assay [5] (setting [8]), 99% (active); in assay [5] (at 50.0 µM), 92.7% (active) and 2.9% (inactive); in assay [6] (setting [7]), 99% (active); in assay [6] (setting [8]), 99% (active); in assay [6] (at 50.0 µM), 92.8% (active) and 17.9% (inactive).
For the molecule `COc1ccc2c3c(c4cc(OC)c(OC)cc4c2c1)C[C@H]1CCCCN1C3`, the growth inhibition was 99% (active) in assay [1] (setting [7]); 99% (active) in assay [1] (setting [8]); 92.6% (active) in assay [1] (at 50.0 µM); 99% (active) in assay [2] (setting [7]); 100% (active) in assay [2] (setting [8]); 94.2% (active) in assay [2] (at 50.0 µM). Further, the growth inhibition in assay [3] (setting [7]) was 99% (active); in assay [3] (setting [8]), 99% (active); in assay [3] (at 50.0 µM), 93.8% (active); in assay [4] (setting [7]), 99% (active); in assay [4] (setting [8]), 99% (active); in assay [4] (at 50.0 µM), 92.5% (active). Further, the growth inhibition in assay [5] (setting [7]) is 99% (active); in assay [5] (setting [8]), 99% (active); in assay [5] (at 50.0 µM) it was 93.2% (active); in assay [6] (setting [7]), 99% (active); in assay [6] (setting [8]), 99% (active); in assay [6] (at 50.0 µM) it was 93% (active).
